Results filed as inconclusive are left out. Calls of active or inactive are those of the source. Unless noted, calls come from the whole dose curve; as a rule, active = well fitted curve in the direction sought with a large enough effect in the repeat runs; inconclusive = weak or mixed curves; inactive = no such curve, though single readings can be large; an effect the other way counts as inactive or inconclusive.

Test [1] is described as follows: qHTS assay to identify small molecule agonists of the TGF-beta/Smad signaling pathway - cell viability counter screen (AID 1346829). Note: top concentration of the series differs between compounds; nearly all actives have a fitted effect of over 45% in size. Particulars: SBE-bla HEK293T viability, CellTiter-Glo luminescence, 5 h; series mostly up to 76.8 µM. Summed up:
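Cytotoxicity counter screen: CellTiter-Glo luminescence (30 min, room temperature) measured in the SBE-bla HEK 293T reporter wells after 5 hr compound treatment at 37 C and the 2 hr substrate step.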

Test [2] can be described thus: qHTS assay to identify small molecule agonists of the TGF-beta/Smad signaling pathway (AID 1346859; active = well fitted activation curve with a large enough effect in the signal ratio in the repeat runs, not every such curve was filed as active; the % refers to the signal ratio). Particulars: SBE-bla HEK293T, TGF-beta/Smad beta-lactamase reporter, 5 h; series mostly up to 76.8 µM. Summed up:
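Beta-lactamase reporter activity downstream of Smad binding elements was measured in stably transfected HEK 293T cells; compounds were incubated for 5 hr, substrate for 2 hr at room temperature.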

Test [3] can be described thus: Human pregnane X receptor (PXR) small molecule agonists, qHTS cell viability counter screen (AID 1346977). Note: nearly all actives have a fitted effect of over 50% in size. Note: potency is the fitted concentration of half-maximal effect. Particulars: PXR-Luc HepG2 viability, CellTiter-Fluor, 24 h; series mostly up to 92.4 µM. The essentials:
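After a 5hr pre-incubation, PXR-Luc HepG2 cells received compounds plus positive control in DMSO and were kept 24hr at 37C. Cell viability was quantified by fluorescence from CellTiter-Fluor added for the final hour.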
(In general: qHTS replaces the single test concentration by a dilution series.)

Test [4] can be described thus: Caspase-3/7 induction in HepG2 cells by small molecules, qHTS assay (AID 1346978). Note: nearly all actives have a fitted effect of over 15% in size. Particulars: HepG2 caspase-3/7 activation, Caspase-Glo luminescence, 17 h; series mostly up to 92.4 µM. Summed up: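 Wild-type HepG2 cells (2,000/well) were settled 5 h at 37 C, 5% CO2, then exposed to compounds in DMSO for 17 h. Caspase-3/7 activity was read by luminescence 30 min after adding Caspase-Glo 3/7 reagent at room temperature.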

Test [5] is described as follows: Caspase-3/7 induction in CHO-K1 cells by small molecules, qHTS assay (AID 1346980). Note: nearly all actives have a fitted effect of over 15% in size. Particulars: CHO-K1 caspase-3/7 induction, Caspase-Glo luminescence, 17 h; series mostly up to 92.4 µM. The essentials:
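Wild-type cells were seeded at 1,500 per well and settled 5 hr at 37 C, 5% CO2, then exposed to DMSO-dissolved compounds for 17 hr. Caspase-Glo 3/7 reagent was added, and luminescence was read after 30min at room temperature.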

Test [6] can be described thus: Caspase-3/7 induction in HepG2 cells by small molecules, qHTS cell viability counter screen (AID 1346981). Note: nearly all actives have a fitted effect of over 30% in size. Note: potency is the fitted concentration of half-maximal effect. Particulars: CellTiter-Fluor fluorescence, 17 h; series mostly up to 92.4 µM. Summed up: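 Wild-type HepG2 cells, 2,000/well, settled 5 hr at 37 C, 5% CO2 before compound addition. Viability read by CellTiter-Fluor fluorescence, reagent added after 16 hr compound exposure, then 1 hr at 37C, in the same wells as the caspase read.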

Test [7] can be described thus: Caspase-3/7 induction in CHO-K1 cells by small molecules, qHTS cell viability counter screen (AID 1346979). Note: nearly all actives have a fitted effect of over 35% in size. Note: potency is the fitted concentration of half-maximal effect. Particulars: CellTiter-Fluor fluorescence, 17 h; series mostly up to 92.4 µM. The essentials:
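Multiplexed with Caspase-Glo 3/7 in CHO-K1 cells, this counter screen added CellTiter-Fluor after 16hr of compound exposure and recorded fluorescence 1hr later.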

Test [8] has as its target Thyrotropin-releasing hormone receptor (Homo sapiens) (UniProt P34981). Nature of the test: qHTS assay to identify small molecule antagonists of the thyrotropin-releasing hormone receptor (TRHR) signaling pathway (AID 1346877; active = well fitted inhibition curve with a large enough effect in the repeat runs, not every such curve was filed as active). Particulars: TRHR-HEK293, TRH-induced calcium fluorescence, antagonist mode; series mostly up to 51.3 µM. The essentials:
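TRHR-expressing HEK293 cells loaded with calcium dye for 2 h at 37 C; compounds pre-incubated 5 min at room temperature before TRH challenge at 1 nM final. Intracellular calcium fluorescence read kinetically for 3 min; 15 concentrations in triplicate.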

Test [9] has the same target. Put plainly: qHTS assay to identify small molecule agonists of the thyrotropin-releasing hormone receptor (TRHR) signaling pathway (AID 1346891; calls by dose curve). Particulars: TRHR-HEK293 calcium fluorescence, agonist mode; series mostly up to 57.6 µM. Summed up:
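Overnight-plated (18 h, 37 °C, 5% CO2) TRHR-Hek293 cells; 2 h calcium dye at 37 °C; compound in DMSO; 3-min kinetic fluorescence read.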

Sequence of Thyrotropin-releasing hormone receptor (Homo sapiens) (P34981 whole entry, looked up): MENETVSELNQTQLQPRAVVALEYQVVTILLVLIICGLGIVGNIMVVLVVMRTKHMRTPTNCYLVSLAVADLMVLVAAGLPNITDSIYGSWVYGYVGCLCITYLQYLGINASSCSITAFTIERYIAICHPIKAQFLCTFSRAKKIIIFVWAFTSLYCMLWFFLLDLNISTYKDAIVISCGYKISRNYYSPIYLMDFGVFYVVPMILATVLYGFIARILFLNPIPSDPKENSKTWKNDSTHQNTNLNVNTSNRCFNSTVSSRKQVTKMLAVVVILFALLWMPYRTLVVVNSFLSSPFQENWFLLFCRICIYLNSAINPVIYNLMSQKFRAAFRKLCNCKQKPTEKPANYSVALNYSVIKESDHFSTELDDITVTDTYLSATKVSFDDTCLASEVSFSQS

Consider `COC(/C=C(\C)CCC=C(C)C)OC`, for which the compound was classed as inactive in test [1], in test [2], in test [4] and in test [5]. The Potency result in test [3] and in test [6] was “inactive” in each case.
For `CCC(C)(CCC(C)C)C(=O)[O-].CCC(C)(CCC(C)C)C(=O)[O-].[Zn+2]` (stereo not given), the result in test [1], in test [2], in test [4] and in [5] was inactive. For the same compound, the Potency entry in test [3], in test [7] and in test [6] was “inactive” each time.
Consider `CNC(=O)C(c1ccccc1)c1ccccc1`, for which the result in test [1], in [2] and in test [5] was inactive. Also, the Potency entry in [3] and in [6] was “inactive” throughout.
`CCCCC[Si](OCC)(OCC)OCC`: the call in [1], in test [2], in test [4] and in [5] was inactive. The Potency result in [3], in [7] and in test [6] was “inactive” each time.
In the case of `CCCCC(CC)C(=O)OC(C)C` (stereo not given), the compound was called inactive in [1], in [2], in [8], in [9], in test [4] and in [5]. Also, the Potency result in [3], in test [7] and in [6] was “inactive” each time.
`O=C(COCCOCCOCC(=O)Nc1c(I)cc(I)c(C(=O)O)c1I)Nc1c(I)cc(I)c(C(=O)O)c1I`: the result in test [1], in [2], in [8], in test [9], in [4] and in test [5] was inactive. Besides, the Potency result in test [3] and in [6] was “inactive” each time.
For the compound `Nc1ccnc(=O)[nH]1`, the compound was called inactive in test [1], in test [2], in test [8], in test [9] and in [5]. For the same compound, the Potency result in test [3], in test [7] and in test [6] was “inactive” each time.
As for `Cc1ncc([N+](=O)[O-])n1CC(O)CCl` (stereo not given), the result in test [2], in [8], in test [9] and in [5] was inactive. For the same compound, the Potency result in test [3], in test [7] and in test [6] was “inactive” in each case.
As for `COc1cc([N+](=O)[O-])ccc1N`, the compound was called inactive in test [2], in test [8], in test [9], in test [4] and in [5]. Further, the Potency was 61.1 µM (active) in test [3], 54.5 µM (active) in [7] and 54.5 µM (active) in [6].
Regarding `c1ccc(CNc2ncnc3nc[nH]c23)cc1`, the compound was classed as inactive in test [1], in test [2], in [8], in [9], in test [4] and in test [5]. In addition, the Potency entry in [7] and in test [6] was “inactive” each time.
Consider `NC(Cc1c[nH]c2ccccc12)C(=O)O` (stereo not given), for which the compound was called inactive in test [2], in test [8], in test [9], in [4] and in test [5]. The Potency result in [3], in [7] and in test [6] was “inactive” in each case.
As to `CCN1CN(CC)CN(CC)C1`, the result in test [1], in [2], in test [8], in test [9], in test [4] and in test [5] was inactive. For the same compound, the Potency result in [3] and in test [6] was “inactive” in each case.
Consider `COCC(=O)Nc1c(I)c(C(=O)NCC(O)CO)c(I)c(C(=O)N(C)CC(O)CO)c1I` (stereo not given), for which the outcome in [1], in test [2], in [4] and in test [5] was inactive. Moreover, the Potency result in [3], in [7] and in test [6] was “inactive” each time.
In the case of `CN=C(NC#N)NCCSCc1csc(N=C(N)N)n1`, the outcome in [1], in test [2] and in [4] was inactive. In addition, the Potency entry in [3], in [7] and in test [6] was “inactive” throughout.
On to `CNC(=O)NC`, for which the result in test [1], in [2], in [4] and in [5] was inactive. Besides, the Potency entry in [3], in test [7] and in test [6] was “inactive” each time.
As for `Cc1cccc(NC(=S)N(C)C)c1`, the result in [2], in test [8], in test [9] and in test [4] was inactive. Moreover, in test [6], the Potency entry is “inactive”.
As to `CC(C)(CO)[C@@H](O)C(=O)NCCCO`, the compound was called inactive in test [1], in test [2], in test [4] and in test [5]. In addition, the Potency result in [7] and in [6] was “inactive” in each case.
With `O=C(/C=C/c1ccccc1)NCCO`, the compound was classed as inactive in test [2], in [8] and in test [5]. Further, the Potency result in test [3] and in test [6] was “inactive” in each case.

(Values after PubChem BioAssay (Tox21).)
